Source: PubChem BioAssay
Only some compounds are listed: those with a hit (about 3.8% of all), similar ones and a draw of the others.
Beta apoptosis = inhibitors of cytokine-induced beta cell apoptosis, primary screen, luminescence | protection from apoptosis, % (no concentration beside the values) | AID 435005, 2010 | actives 0.8% (n = 300,000) | INS-1E cytokine-induced death, ATP luminescence, 48 h; percent of positive-control rescue, neutral wells zero;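 active = Every replicate reaches about 75%, or at least half do and their mean reaches it too, limit read from the data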;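 note: 0% = cytokine-treated negative control wells and 100% = positive control rescue; higher means more ATP so stronger rescue from cytokine killing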
Mdm2-MdmX inh = inhibitors of human Mdm2-MdmX association, primary screen, cell-based, luminescence, split luciferase, SaOS-2, uHTS | SaOS-2 split-luciferase Mdm2/MdmX complementation | inhibition, % at 8 µM | actives 3% (n = 330,000) | AID 485346, 2010;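 active = inhibition of at least 50% at 8 µM in the primary screen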
697 NFkB inh = inhibitors of PMA/ionomycin-induced NF-kB reporter, 697 cells, primary screen, B-cell NF-kB inhibitor project, cell-based, luminescence, uHTS; inhibition, % at 4 µM; actives 0.33% (n = 330,000); 697 B-cell NF-kB luciferase reporter, 16 h; in the data active = inhibition above about 35%
Jurkat NFkB inh = inhibitors of induced NF-kB luciferase reporter, primary screen, TCR NF-kB activation inhibitor project, cell-based, luminescence, uHTS; Jurkat, PMA/ionomycin-induced NF-kB luciferase reporter; inhibition, % at 4 µM; actives 0.53% (n = 330,000); AID 435003, 2010; in the data active = inhibition above about 50%
Bfl-1 A1 inh = caspase 3/7 activation in MEF A1-2A-BIM cells, primary screen, A1 inhibitor project, cell-based, luminescence, HTS | AID 2462, 2010 | caspase activation, % (test concentration not listed) | actives 0.066% (n = 330,000) | Caspase-Glo 3/7 luminescence, 3 h; percent of clofoctol response, vehicle zero;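 active = over half of replicate activation scores above 10%, or exactly half above 10 with the replicate mean above 10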
NTR1 agonist = agonists of human NTR1, primary screen, imaging, U2OS cells, beta-arrestin-GFP, high content; Neurotensin receptor type 1 (Homo sapiens), P30989; NTR1-U2OS beta-arrestin-GFP spot imaging, agonist mode; activation, % at 20 µM; actives 0.17% (n = 330,000); AID 493036, 2011;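 active = activation at or above 40% of the spot to cytoplasm intensity ratio, with at least 20 cells analyzed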;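 note: 0% = DMSO without peptide and 100% = 100 nM NTR1 peptide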
Mdm2-MdmX conf = Mdm2-MdmX complex disruptors, retested hits, confirmation, luminescence, single concentration. shares compounds with Mdm2-MdmX inh. actives 55% (n = 10,000). Mdm2-MdmX binding, luminescent assay. inhibition, % at 8 µM; in the data active = inhibition above about 40%
Full FLuc ctr = full-length luciferase signal inhibition, confirmation, counter-screen for Mdm2/MdmX interaction inhibitor project, cell-based, single concentration, SaOS-2 | shares compounds with Mdm2-MdmX inh | SaOS-2 full-length luciferase counterscreen, luminescence | inhibition, % at 8 µM | actives 77% (n = 6,200) | AID 504607, 2011;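 active = mean inhibition at 8 µM reaching about 37%, which flags the compound as non-specific, limit read from the data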;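 note: p53-null SaOS-2 cells with luciferase driven by a doxycycline-inducible promoter; compound on cells about two nights before reading with doxycycline added after day one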
Starred values were filed as active, the others as inactive; nt = no result given.

SMILES	Beta apoptosis	Mdm2-MdmX inh	697 NFkB inh	Jurkat NFkB inh	Bfl-1 A1 inh	NTR1 agonist	Mdm2-MdmX conf	Full FLuc ctr
COc1ccc(OC)c(N/C(C)=C/C(=O)c2ccccc2)c1	2	-129	-91	-120	0	0	nt	nt
CCn1c(SCC(=O)N(C)CC(=O)Nc2ccc(F)c(F)c2F)nnc1-c1ccco1	nt	8	6	-6	0	-1	nt	nt
O=S1(=O)CCOC[C@H](c2ccccc2)N1Cc1cccc(F)c1	6	11	12	5	0	3	nt	nt
COc1ccc(C=C2C(=O)c3ccccc3C2=O)cc1O	nt	-5	15	17	-4	2	nt	nt
Cc1cc(C)c2c(c1)/C(=c1/sc3n(c1=O)CN(c1ccccc1)CN=3)C(=O)N2	1	57*	21	12	0	0	-5	nt
Cc1cc(C(=O)CCl)c(C)n1CCc1ccc(F)cc1	34	92*	22	25	0	8	62*	34
CC1CCCCN1C(=O)c1cccc(NC2=C(Cl)C(=O)N(Cc3ccccc3)C2=O)c1 (centres undefined)	-8	76*	22	-3	0	37	28	nt
CC(OC(=O)C1CCCCC1)C(=O)Nc1cccc([N+](=O)[O-])c1 (centres undefined)	1	26	8	4	0	1	nt	nt
CCN(C[C@H]1N[C@@](Cc2ccccc2)(C(=O)OC)[C@H]2C(=O)N(Cc3ccccc3)C(=O)[C@@H]12)C(=O)Nc1ccc(C(F)(F)F)cc1	53	85*	-6	-5	1	9	40*	58*
CC(C)n1cnc2c(Nc3cccc(Cl)c3)nc(NCCCO)nc21	5	73*	-11	-21	-1	-2	74*	72*
COc1ccccc1NC(=O)c1cc2c(CO)cnc(C)c2oc1=Nc1ccc(OC)c(OC)c1	36	65*	6	31	0	14	35	nt
O=C(CNc1cccc2ccccc12)N/N=C/C(Br)=C/c1ccccc1	-9	59*	-129	49	0	7	37	47*
CCCn1c(=O)c(C(=O)NCc2ccc3c(c2)OCO3)c(O)c2ccccc21	nt	19	5	-18	1	1	nt	nt
O=C(NCC(=O)N1CCN(S(=O)(=O)c2ccccc2C(F)(F)F)CC1)c1sc2ccccc2c1Cl	3	57*	0	6	1	3	33	nt
COc1cc(C(=O)O/N=C(\N)c2ccccn2)cc(OC)c1OC	-1	67*	-14	2	-1	2	-2	nt
CN(C)C(=O)CCc1ccc2c3c([nH]c2c1)[C@]1(C)[C@@H](C(=O)N2CCCCC2)C[C@H](CC(=O)NCc2cccc(C(F)(F)F)c2)C(=O)N1CC3	nt	30	-6	nt	nt	-1	nt	nt
CCc1cc(S(=O)(=O)N2CCN(C(=O)c3ccco3)CC2)ccc1OC	-1	-5	5	1	1	-1	nt	nt
O=C(NN=Cc1ccc(O)cc1O)c1ccccc1NS(=O)(=O)c1cccs1	2	55*	6	7	-1	2	38	47*
Cc1ccc(-c2nc3ccccc3s2)cc1NC(=S)NC(=O)c1cccc2ccccc12	-3	99*	-119	-116	-1	3	-6	nt
CC(=O)c1c(C)[nH]c(C(=O)Nc2cccc(S(=O)(=O)N3CCCC3)c2)c1C	-9	70*	30	1	-1	2	20	nt
CCC(=NCCc1c(C)[nH]c2ccccc12)C1=C(O)CC(c2ccccc2)CC1=O (centres undefined)	17	71*	-18	49	0	6	52*	50*
Cc1ccc(S(=O)(=O)c2nc(S(C)(=O)=O)sc2N2CCC(C)CC2)cc1	-9	53*	-19	11	-1	4	7	nt
